Measured values from the supplement of paper PMC6897291.
Where a name gives a salt, the structure may show the parent alone.

System: U-2932
Assay: growth inhibition by drug alone (1 - RLU/untreated control) (fraction); higher = stronger inhibition
Conditions: 177Lu-lilotomab satetraxetan 0 ug/ml
Method: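 U-2932 ABC-DLBCL cells were pretreated or not for 18 h with 1 ug/ml 177Lu-lilotomab satetraxetan (600 MBq/mg), washed and seeded (3000 cells/well) on 384-well plates pre-printed with the Selleck Cambridge Cancer Compound library. Viability was read by RealTime-Glo luminescence on days 3-6 after seeding. Effect = 1 - RLU/mean RLU of the 48 untreated no-drug control wells per plate; Bliss score = (M-E)/(1-Fa), with E the expected Bliss-additive effect.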

Row | SMILES | growth inhibition by drug alone (10 nM, time (day): 3) | growth inhibition by drug alone (10 nM, time (day): 4) | growth inhibition by drug alone (10 nM, time (day): 5) | growth inhibition by drug alone (10 nM, time (day): 6) | growth inhibition by drug alone (1000 nM, time (day): 3) | growth inhibition by drug alone (1000 nM, time (day): 4) | growth inhibition by drug alone (1000 nM, time (day): 5) | growth inhibition by drug alone (1000 nM, time (day): 6)
1 | N#Cc1ccc(NC(=O)Nc2ccccc2Br)c2n[nH]nc12 | 0.122 | 0.0624 | -0.115 | -0.0627 | 0.0674 | 0.0714 | -0.0804 | -0.0945
2 | CNC(=O)c1cc(COc2nnc(Nc3ccc(Cl)cc3)c3ccoc23)ccn1 [Telatinib (BAY 57-9352)] | -0.0124 | 0.00544 | -0.0774 | -0.272 | -0.0825 | -0.0325 | -0.0739 | -0.229
3 | COc1c(C)cnc(Cn2cnc3c(Cl)nc(N)nc32)c1C | 0.137 | 0.0945 | 0.017 | -0.0336 | 0.935 | 0.979 | 0.986 | 0.987
4 | CN(NC(=O)CC(=O)NN(C)C(=S)c1ccccc1)C(=S)c1ccccc1 [Elesclomol] | 0.796 | 0.791 | 0.818 | 0.825 | 0.982 | 0.982 | 0.983 | 0.984
5 | CC[C@@]1(O)C(=O)OCc2c1cc1n(c2=O)Cc2cc3c(CN(C)C)c(O)ccc3nc2-1 [Topotecan HCl] | 0.427 | 0.494 | 0.544 | 0.586 | 0.952 | 0.969 | 0.977 | 0.981
